Source: PubChem (National Center for Advancing Translational Sciences (NCATS))
RGS12 GoLoco inh – inhibitors of human Gai1-RGS12 GoLoco interaction (red fluorophore) | AID 880 | P63096 | Gai1:RGS12 GoLoco peptide FP, rhodamine, 10 min | 0.44% of 230,000 active | Potency, µM (highest dose often 61.6 µM), inactives show at the highest dose activity, negative = inhibition, hits mostly inhibitors; active = well fitted inhibition curve with a large enough effect, not every such curve was filed as active; inactive = no such curve, though single readings can be large or run the other way; note: nearly all actives have a fitted effect of over 30% in size
Target sequence (P63096 whole entry, looked up): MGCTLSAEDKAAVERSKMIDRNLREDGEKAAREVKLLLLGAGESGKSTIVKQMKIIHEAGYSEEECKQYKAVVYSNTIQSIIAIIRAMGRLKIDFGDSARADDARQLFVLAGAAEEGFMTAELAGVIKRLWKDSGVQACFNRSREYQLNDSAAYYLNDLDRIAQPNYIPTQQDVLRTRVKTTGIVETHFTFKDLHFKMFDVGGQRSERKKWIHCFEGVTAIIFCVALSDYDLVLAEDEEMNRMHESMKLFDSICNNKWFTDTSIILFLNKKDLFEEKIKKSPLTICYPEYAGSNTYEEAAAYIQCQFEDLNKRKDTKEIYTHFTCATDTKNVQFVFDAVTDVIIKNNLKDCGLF
Tau fibril FP – blocks human tau fibril formation measured by polarization; P10636; K18 P301L tau heparin fibrillization, Alexa594 FP, 6 h; Potency, µM (highest dose often 57.7 µM), without a hit: at the highest dose activity, negative = inhibition, most hits filed as inhibitors; 0.39% of 280,000 active; AID 1468; note: nearly all actives have a fitted effect of over 55% in size
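Read-out: fluorescence polarization of Alexa 594-labeled tau (0.24 uM), 555 nm excitation, 632 nm emission. Mixtures held 15 uM unlabeled K18 P301L, compound and 20 uM heparin, pH 7 acetate buffer, incubated 6 hr at 37 C.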
Tau fluor cs – counter-screen for tau fibril formation inhibitors; 0.93% of 280,000 active; tau K18 P301L Alexa594 fluorescence, heparin fibrillization; Potency, µM (titrated, usually from 57.7 µM), for inactives: top-dose activity change, negative = decrease; note: nearly all actives have a fitted effect of over 55% in size
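Human K18 P301L tau (15 uM unlabeled plus 0.24 uM Alexa 594-labeled, final) in 100 mM sodium acetate pH 7 was mixed with compound and 20 uM heparin and incubated 6 hr at 37 C.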
TexasRed fluor – alters Texas Red total fluorescence, flagging assay interference; TRb/SRC2 Texas Red total fluorescence interference; Potency, µM (titrated, usually from 106 µM), without a hit: at the highest dose fluorescence change, negative = quenching; 0.29% of 280,000 active; AID 1479; active = well fitted curve in either direction with a large enough effect; inconclusive = small, poorly fitted or top-dose-only effect
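Flags fluorescent or light-absorbing compounds by total fluorescence, S + 2P, at 555 nm excitation and 632 nm emission. Mixture: 20 nM Texas Red SRC2 peptide, 0.6 uM human TRb LBD, 1 uM T3, 5% DMSO; compound exposure 5 h at ambient temperature.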
Tau fibril ThT – tau fibrillization inhibition (ThT binding); recombinant tau K18 P301L, heparin-induced fibrillization, ThT fluorescence; Potency, µM (top dose mostly 57.4 µM), for the others: at the highest dose activity, negative = inhibition, usual class: inhibitors; 2.1% of 270,000 active; AID 1460; note: nearly all actives have a fitted effect of over 55% in size
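Using a mix of unlabeled (15 uM) and Alexa 594-labeled (0.24 uM) tau K18 P301L, heparin-triggered fibrillization over 6 hr at 37 C was scored by ThT fluorescence.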
TRb SRC2 PPI – TRbeta-SRC2 interaction inhibition. AID 1469. TRbeta-SRC2 peptide binding, fluorescence polarization; receptor liganded with 1 µM T3. 0.065% of 280,000 active. Potency, µM (highest dose often 106 µM), without a hit: at the top dose activity change, negative = inhibition, most hits filed as inhibitors. P10828;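 note: plate controls were bound peptide for no effect and peptide without receptor for full effect; nearly all actives have a fitted effect of over 50% in size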
Target sequence (P10828 whole entry, looked up): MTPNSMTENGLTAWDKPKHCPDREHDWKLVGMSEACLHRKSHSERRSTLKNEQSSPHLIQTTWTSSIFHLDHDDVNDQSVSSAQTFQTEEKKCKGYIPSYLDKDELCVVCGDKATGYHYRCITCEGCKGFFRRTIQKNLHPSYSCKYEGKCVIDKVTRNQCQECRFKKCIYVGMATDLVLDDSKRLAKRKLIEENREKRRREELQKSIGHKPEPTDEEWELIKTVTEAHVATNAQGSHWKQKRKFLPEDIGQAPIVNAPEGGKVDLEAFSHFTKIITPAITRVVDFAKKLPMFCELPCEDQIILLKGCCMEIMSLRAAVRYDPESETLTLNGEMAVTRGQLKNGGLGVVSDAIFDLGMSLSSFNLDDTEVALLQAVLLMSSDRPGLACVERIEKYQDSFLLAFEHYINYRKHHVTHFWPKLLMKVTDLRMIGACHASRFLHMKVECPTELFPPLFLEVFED
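A fluorescence polarization screen tested compounds at multiple concentrations against complex formation between 0.6 uM TRb ligand-binding domain and 20 nM Texas Red SRC2 peptide, with 1 uM T3 present; readout after 5 hr.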
* marks the source's active call; other numbers are inactive results; ? = inconclusive; · = no result given; ! = a repeat was not active; [ ] = another dose, or the depositor's remark. Compounds with a hit are over-represented: about 3.2% of the library has one in this group of screens. Unless noted, calls come from the whole dose curve; as a rule, active = well fitted curve in the direction sought with a large enough effect; inconclusive = small, poorly fitted or top-dose-only effect, or another doubt; inactive = no such curve, though single readings can be large; an effect the other way counts as inactive or inconclusive. Unless noted, % is set by controls: 0 for no effect and ±100 for the full control effect; potency is the fitted concentration of half-maximal effect.

SMILES	RGS12 GoLoco inh	Tau fibril FP	Tau fluor cs	TexasRed fluor	Tau fibril ThT	TRb SRC2 PPI
CC(=O)C1(O)Cc2c(O)c3c(c(O)c2C(OC2CC(N)C(O)C(C)O2)C1)C(=O)c1c(O)cccc1C3=O (stereo not drawn)	·	·	·	44.7µM*[fluorescent]	·	25.1µM*
Cc1ccc(NC(=O)Cc2coc3ccc(C(C)C)cc23)cc1Cl	·	?	?	0.159µM*[quencher]	-13.3%	-27.6%[53 µM]
CCC(C(=O)Nc1cc(OC)ccc1OC)n1nc(-c2ccccc2)c2c(c1=O)CCCC2 (stereo not drawn)	·	3.5%	?	-2.3%	?	-0.1%
Oc1nc(Nc2ccc(Cl)cc2Cl)sc1/C=C1\C=Nc2ccccc21	140.1%	8.8%	?	-15.0%	8.91µM*	0.2%
NC(=O)CS(=O)C[C@H](N)C(=O)O (stereo partly drawn)	-19.3%[14.2 µM]	·	·	·	·	·
Fc1cccc(NC(=S)NCCc2ccccc2)c1	-25.9%	?	?	-1.6%	-9.1%	-7.9%
COc1ccc(-c2noc(Cn3c(=O)c4ccccc4n(CC(=O)Nc4cccc(C(F)(F)F)c4)c3=O)n2)cc1	·	11.2µM*	-8.6%	-0.2%	?	-10.4%
CCOC(=O)c1c(NC(=O)CSc2nnnn2-c2ccc(OC)cc2)sc(C)c1C	-22.4%	?	-27.2%	-2.1%	31.6µM*	0.3%
CCc1cc(=O)oc2cc(C)c3c(-c4ccc(F)cc4)coc3c12	·	-14.7%	-8.0%	-3.0%	?	4.6%
CNC(=S)N1CCN(c2ccc([N+](=O)[O-])cc2)CC1	-5.2%	-1.5%	-6.1%	1.5%	5.62µM*	-0.5%
CN(C)c1ccc(/C=C2\SC(=O)N(CCc3nnc(N)s3)C2=O)cc1	144.5%	7.9%	-21.4%	7.5%	?	7.3%
Cc1ccc(SCC(=O)NCCCN2CCOCC2)cc1	4.7%	2.4%	2.5%	3.0%	5.7%	0.9%
COc1cccc(NC2=C(C#N)C(=O)NC(c3cccc(OC)c3O)S2)c1 (stereo not drawn)	26.9%	?	-24.0%	-3.4%	31.6µM*	-0.9%
Cc1ccc(NC(=O)c2ccc(NCCCN3CCOCC3)c([N+](=O)[O-])c2)cc1Cl	12.1%	-1.1%	?	-3.7%	12.6µM*	5.0%
Cc1oc2ncn(C)c(=O)c2c1C(=O)N(Cc1ccccc1)C(C)C	·	-3.4%	1.0%	3.2%	2.4%	0.3%
c1ccc(C(CCN2CC3CCC(CC3)C2)c2ccccc2)cc1	6.7%[14.2 µM]	·	·	·	·	·
COc1ccc(Nc2ccccc2N)cc1	142.5%	?	-23.1%	?	?	1.0%
COc1ccc(NC(=O)N2CCN(c3ccc([N+](=O)[O-])cc3)CC2)cc1OC	1.9%	-4.4%	-23.4%	4.3%	8.91µM*	-9.6%
COc1cc(NS(=O)(=O)c2ccc([N+](=O)[O-])cc2)c2ncccc2c1	·	·	·	-0.2%	·	-0.5%
c1ccc(C(OC2CCCN(CCc3ccc4c(c3)OCO4)C2)c2ccccc2)cc1 (stereo not drawn)	·	·	·	0.1%	·	0.0%
CCn1ncc(C(=O)Nc2ccc(S(=O)(=O)N3CCCC3)cc2)c1C	-10.0%	-11.2%	-10.0%	-3.7%	-2.8%	-23.1%
CCN(CC)C(=O)/C(C#N)=C/c1cc(O)c(O)c([N+](=O)[O-])c1	2.5%	·	·	-5.4%	·	4.9%
COc1cc2c(C)c3c4c(cc(OC)c(OC)c4c2cc1OC)CCN3C	2.5%	?	10µM*[quencher]	-0.7%	?	-7.3%
CCCCN(C)C(=O)c1ccc2c(c1)N(Cc1ccc(F)cc1)C(=O)c1ccccc1S2(=O)=O	·	-2.6%	?	0.0011µM*[quencher]	?	-12.4%
CCOC(=O)c1nn(-c2ccccc2C)c(=O)c2c(N)scc12	-11.1%	17.8µM*	-26.2%	-0.7%	15.8µM*	-2.8%
SMILES	RGS12 GoLoco inh	Tau fibril FP	Tau fluor cs	TexasRed fluor	Tau fibril ThT	TRb SRC2 PPI
O=C(Nc1c(C(=O)Nc2ccccc2F)oc2ccccc12)c1cc2ccccc2o1	·	-11.3%	-20.6%	-1.8%	6.0%	1.0%
O=[N+]([O-])c1cc(S(=O)(=O)N2CCCCCC2)ccc1F	3.6%	-7.1%	?	1.2%	15.8µM*	-4.3%
CC(=O)Nc1ccc(NC2=C(Cl)C(=O)c3ccccc3C2=O)cc1	3.5%	10µM*	2.24µM*[quencher]	-2.9%	2µM*	0.7%
O=C(COc1cccnc1[N+](=O)[O-])c1ccc(Cl)s1	73.1%	10µM*	?	-15.9%	5.01µM*	-19.1%
Cc1cn2c(=O)cc(COC(=O)c3cccc(NC(=O)c4ccccc4C)c3)nc2s1	·	-3.5%	-1.3%	-1.0%	?	5.9%
Cc1ccc(N2C(=O)CC(Sc3ccccc3C(=O)O)C2=O)c([N+](=O)[O-])c1 (stereo not drawn)	-13.5%	-1.6%	-22.5%	-2.6%	?	-7.4%
O=C(c1ccc(Cl)c([N+](=O)[O-])c1)N(Cc1cccc(Cl)c1)C1CCS(=O)(=O)C1 (stereo not drawn)	6.0%	-4.5%	-7.6%	112µM*[quencher]	1.7%	-13.3%
CCOc1cc(C=C(C(=O)OC)C(=O)OC)ccc1OCc1ccc([N+](=O)[O-])cc1	6.2%	17.4%	-25.6%	-4.1%	12.6µM*	-18.8%
Cc1ccc(/C=c2\sc3nc(-c4ccco4)nn3c2=O)o1	120.1%	?	-29.0%	-5.0%	17.8µM*	-2.7%
CCOC(=O)N1CCc2c(sc3c2c(=O)n(-c2ccc(F)cc2)c(=O)n3CC(=O)c2ccc(Cl)cc2)C1	·	6.6%	3.1%	0.4%	6.1%	-2.0%
COc1cc2c(cc1OC)-c1cc3cc(OC)c(OC)cc3c(=O)n1CC2	-0.9%	7.0%	-27.0%	-12.7%	?	3.2%
CCSC1=NC2(CCCCC2)Nc2sc3c(c21)CCCC3	-10.5%	?	?	-4.9%	28.2µM*	2.6%
CC(C)[C@H](N)C(=O)N[C@@H](CCC(N)=O)C(=O)NCC(=O)N[C@@H](CCC(=O)O)C(=O)N[C@@H](CCC(=O)O)C(=O)N[C@@H](CO)C(=O)N[C@@H](CC(N)=O)C(=O)N[C@@H](CC(=O)O)C(=O)N[C@@H](CCCCN)C(=O)O	·	·	·	-4.2%	·	-7.5%
C/C(=N\Nc1ccc(S(N)(=O)=O)cc1[N+](=O)[O-])c1ccco1	-1.2%	-3.6%	?	-3.6%	5.01µM*	-4.9%
COc1ccc(-c2nc(N)nc(C)c2Oc2ccccc2Br)c(O)c1	7.5%	-5.8%	17.8µM*[quencher]	-4.8%	-13.3%	-6.8%
O=C(C1=C(O)C(=O)N(c2ncccn2)C1c1ccc(Cl)cc1)c1ccco1 (stereo not drawn)	23.9%	2.3%	-6.4%	·	-11.6%	·
